# Changes are numbered by the printed parent chain.
# Columns and labels:
# Assay in all cases: HT-SELEX; high values mean tight binding
# Conditions in all cases: protein: recombinant; vector His6-GST; dsDNA, one strand shown
# SALL4 ZFC4 WT (HT-SELEX) = target: T1, SALL4 ZFC4 WT (HT-SELEX) (Mus musculus, UniProt Q8BX22 870-940)
# T1 sequence: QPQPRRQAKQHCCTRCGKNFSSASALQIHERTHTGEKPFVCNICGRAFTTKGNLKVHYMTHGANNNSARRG
# Method in brief: (§1)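 Binding signal is expressed as fold change in each canonical k-mer's read fraction over the initial random library. To obtain it, 1 µg of purified recombinant mouse SALL4 zinc finger cluster 4 (residues 870–940) was incubated for 10 min at room temperature with library DNA (1.5 µg first cycle, 200 ng later cycles) in 100 µl of 10 mM Tris–HCl pH 7.5, 50 mM NaCl, poly(dI-dC) and DTT. Ni2+ bead-captured complexes went through washing, PCR amplification and reselection for up to 6 cycles, in triplicate, before MiSeq sequencing and scanning for 6-mers.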
# [1] = target: T2, SALL4 ZFC4 R900W (HT-SELEX) (Mus musculus, UniProt Q8BX22 870-940, R900W)
# T2 sequence: T1 sequence with R31W
# Method in brief: as §1
# [2] = target: T3, SALL4 ZFC4 G921D (HT-SELEX) (Mus musculus, UniProt Q8BX22 870-940, G921D)
# T3 sequence: T1 sequence with G52D
# Method in brief: as §1
Sequence,binding signal (SALL4 ZFC4 WT (HT-SELEX)) [fold-change vs cycle 0],binding signal [1] [fold-change vs cycle 0],binding signal [2] [fold-change vs cycle 0]
CATTAA,2.01 ± 0.0894,1.95 ± 0.11,1.74 ± 0.165
ATCCGG,0.352 ± 0.0195,0.41 ± 0.0188,0.52 ± 0.0559
ACGAGG,0.436 ± 0.0164,0.534 ± 0.018,0.618 ± 0.0579
ATGGCA,0.55 ± 0.0226,0.607 ± 0.0241,0.733 ± 0.0739
GATCAC,0.862 ± 0.0581,1.01 ± 0.0278,1.11 ± 0.0305
ATAGTG,1.28 ± 0.0269,1.33 ± 0.0375,1.31 ± 0.0797
ACGGAA,0.706 ± 0.0319,0.803 ± 0.0284,0.868 ± 0.0441
ACAGGT,0.824 ± 0.0401,0.95 ± 0.0293,0.985 ± 0.0191
AATTGG,1.07 ± 0.0351,1.15 ± 0.0596,1.19 ± 0.036
CCACAG,0.371 ± 0.0258,0.424 ± 0.0221,0.535 ± 0.0512
CTGGGA,0.455 ± 0.0297,0.528 ± 0.00656,0.594 ± 0.0357
GGAACC,0.444 ± 0.034,0.539 ± 0.0289,0.622 ± 0.0467
CGTCTA,0.63 ± 0.0233,0.702 ± 0.0194,0.79 ± 0.0202
GTACTA,1.24 ± 0.0382,1.37 ± 0.098,1.29 ± 0.0902
CTAGCC,0.314 ± 0.031,0.395 ± 0.0257,0.508 ± 0.064
AAATTC,1.76 ± 0.142,1.66 ± 0.0813,1.58 ± 0.109
GCATAC,0.665 ± 0.00696,0.738 ± 0.0335,0.819 ± 0.0421
CACACA,0.666 ± 0.03,0.777 ± 0.0199,0.826 ± 0.0389
AGCTAG,0.723 ± 0.0356,0.815 ± 0.0265,0.874 ± 0.021
AGACAG,0.803 ± 0.00959,0.914 ± 0.0204,0.943 ± 0.0351

Sequence,binding signal (SALL4 ZFC4 WT (HT-SELEX)) [fold-change vs cycle 0],binding signal [1] [fold-change vs cycle 0],binding signal [2] [fold-change vs cycle 0]
ATCCAA,1.28 ± 0.0363,1.37 ± 0.0499,1.32 ± 0.0492
AGTCTC,0.837 ± 0.0339,0.9527 ± 0.00762,1 ± 0.0392
CTAGTA,1.34 ± 0.0412,1.54 ± 0.0865,1.39 ± 0.135
AGATCA,1.29 ± 0.0762,1.44 ± 0.0715,1.46 ± 0.0921
CTTTCC,0.771 ± 0.025,0.935 ± 0.0213,0.967 ± 0.0233
ACCACT,0.783 ± 0.0402,0.885 ± 0.0293,0.93 ± 0.0313
GTCAAA,0.9908 ± 0.00315,1.12 ± 0.0182,1.13 ± 0.0122
ACATAG,1.3 ± 0.0172,1.35 ± 0.0801,1.34 ± 0.0894
AGGTTC,0.828 ± 0.0497,0.972 ± 0.0561,1.02 ± 0.0282
AATAAC,2.58 ± 0.181,2.03 ± 0.114,1.79 ± 0.168
AAGAAA,2.03 ± 0.13,2.08 ± 0.193,1.78 ± 0.233
AACCAA,1.22 ± 0.0287,1.31 ± 0.0414,1.28 ± 0.0656
AGGGAA,0.891 ± 0.0417,1.01 ± 0.045,0.989 ± 0.0164
CGTGGA,0.351 ± 0.0215,0.435 ± 0.0211,0.54 ± 0.0631
ACCCTA,0.864 ± 0.0329,0.973 ± 0.0359,0.982 ± 0.053
CTCGAA,0.675 ± 0.0333,0.763 ± 0.0367,0.838 ± 0.0207
TTATAA,4.21 ± 0.59,2.77 ± 0.289,2.3 ± 0.394
ACAACC,0.707 ± 0.0139,0.814 ± 0.0173,0.875 ± 0.0311
TGAACA,1.29 ± 0.0296,1.4 ± 0.0577,1.36 ± 0.0684
AACTCA,1.37 ± 0.0562,1.48 ± 0.0196,1.4 ± 0.113

Sequence,binding signal (SALL4 ZFC4 WT (HT-SELEX)) [fold-change vs cycle 0],binding signal [1] [fold-change vs cycle 0],binding signal [2] [fold-change vs cycle 0]
CGAATA,1.1 ± 0.0554,1.13 ± 0.0519,1.14 ± 0.0398
CGTTAA,1.13 ± 0.0737,1.25 ± 0.0783,1.17 ± 0.0825
CACCCA,0.431 ± 0.034,0.488 ± 0.0313,0.59 ± 0.0722
ACATCA,1.32 ± 0.0619,1.42 ± 0.0539,1.37 ± 0.0921
ATTTTC,1.99 ± 0.115,1.68 ± 0.0202,1.56 ± 0.0749
GCTCTA,0.572 ± 0.0244,0.686 ± 0.0351,0.788 ± 0.0186
CACTCA,0.83 ± 0.0249,0.928 ± 0.0236,0.995 ± 0.0233
ACTATC,1.35 ± 0.0436,1.45 ± 0.0712,1.39 ± 0.1
CCGATA,0.671 ± 0.053,0.717 ± 0.0449,0.816 ± 0.0546
GACTAC,0.777 ± 0.0619,0.891 ± 0.0393,0.967 ± 0.0652
ACCCAA,0.736 ± 0.034,0.839 ± 0.0217,0.873 ± 0.0335
TCTCCA,0.872 ± 0.044,0.992 ± 0.0225,0.99 ± 0.0254
CTCATA,1.52 ± 0.0984,1.48 ± 0.0543,1.41 ± 0.106
TACCGA,0.689 ± 0.0125,0.749 ± 0.0345,0.837 ± 0.0299
CCCTAG,0.516 ± 0.0342,0.601 ± 0.0265,0.667 ± 0.029
AATAGA,2.12 ± 0.0946,2.06 ± 0.0912,1.79 ± 0.161
CTTGCC,0.3123 ± 0.00236,0.384 ± 0.0251,0.501 ± 0.0709
ACACGA,0.663 ± 0.0255,0.777 ± 0.0248,0.869 ± 0.0214
CTTCAA,1.25 ± 0.0505,1.41 ± 0.0826,1.33 ± 0.122
ATGAAT,3.02 ± 0.199,2.16 ± 0.113,1.92 ± 0.161
